Screening data from PubChem.
This is a sample that favours compounds with a hit; in the whole collection about 2.8% have one here.
MsrA act – bovine MsrA enzyme activators, primary screen, biochemical, absorbance, HTS | Methionine sulfoxide reductase A (Bos taurus) | purified bovine MsrA, absorbance read-out | activation, % at 10.6 µM | 0.3% of 360,000 active; in the data active = activation above about 7.5%;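 note: 0% = vehicle and 100% = reference activator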
MsrA inh – bovine MsrA enzyme inhibitors, primary screen, biochemical, absorbance, HTS | 0.75% of 360,000 active | inhibition, % at 15.5 µM | purified bovine MsrA, absorbance read-out; in the data active = inhibition above about 4.5%;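 note: 0% = vehicle wells with enzyme and 100% = reference inhibitor wells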
SMARCA2 activ – SMARCA2 (BRM) function activators, primary screen, cell-based, luminescence, high throughput | 1% of 370,000 active | activation, % at 9.1 µM | MG213 cells, MMTV-luciferase reporter, dexamethasone, overnight; in the data active = activation above about 7.8%;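 note: 0% = vehicle wells and 100% = reference activator wells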
KLK7 zymogen act – proKLK7 zymogen activators, primary screen, biochemical, fluorescence intensity; Kallikrein-7 (Homo sapiens), P49862; purified proKLK7, EDANS-DABCYL substrate fluorescence; 100% is mature enzyme control, 0% vehicle; activation, % at 7 µM; 0.9% of 370,000 active;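 active = activation above the mean of all tested compounds plus 3 SD, computed per campaign excluding outliers beyond control limits, cut at about 13% in these data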
Target sequence (P49862 whole entry, looked up): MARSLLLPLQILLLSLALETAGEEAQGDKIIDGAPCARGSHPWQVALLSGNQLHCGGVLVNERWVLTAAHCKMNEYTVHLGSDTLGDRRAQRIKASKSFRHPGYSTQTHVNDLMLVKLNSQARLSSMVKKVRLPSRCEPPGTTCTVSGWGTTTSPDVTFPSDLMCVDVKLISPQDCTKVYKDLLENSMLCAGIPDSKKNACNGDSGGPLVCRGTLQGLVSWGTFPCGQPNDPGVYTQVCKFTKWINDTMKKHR
KLK7 act conf – proKLK7 zymogen activators, confirmation, biochemical, fluorescence intensity, triplicate; shares compounds with KLK7 zymogen act; purified proKLK7, EDANS-DABCYL substrate fluorescence; scaled: vehicle 0, mature enzyme 100; activation, % at 7 µM; 68% of 3,200 active;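 active = activation, as change over the incubation, above the mean of all tested compounds plus 3 SD, cut at about 13% in these data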
EDANS interfere – EDANS-DABCYL substrate optical interference, artefact control for kallikrein-7 zymogen activator project, biochemical, fluorescence intensity, high throughput; activation, % at 7 µM; shares compounds with KLK7 zymogen act; 80% of 3,200 active; no enzyme, 4 h; solvent 0%, active enzyme control 100%;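 active = activation above the all-compound mean plus 3 SD, ignoring values outside control-based bounds, cut at about 4.8% in these data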;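 note: value is the 4 h activation minus the activation read at time zero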
EDANS interf – EDANS fluorescence interference in dose response, no enzyme. shares compounds with KLK7 zymogen act. EDANS-DABCYL peptide fluorescence interference. EC50, µM. 20% of 250 active. AID 720493;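 active = compounds that raise the fluorescence signal in this interference counterscreen, with EC50 at or below 10 µM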;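 note: intact quenched peptide substrate alone read at 355 nm excitation and 520 nm emission; signal is fluorescence gain from T0 to T4 after four hours at room temperature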
An asterisk follows results filed as active; i = inactive; nt = no result given.

SMILES	MsrA act	MsrA inh	SMARCA2 activ	KLK7 zymogen act	KLK7 act conf	EDANS interfere	others
O=S(=O)(c1ccccc1F)N1CCC(c2nc3ccccc3o2)CC1	nt	nt	-4	0	nt	nt
O=C(O)c1cccc(-c2ccc(/C=N/n3cnnc3)o2)c1	-6	4	5	0	nt	nt
COc1ccc(CN2C[C@]3(C=C4CCCCC4n4c(=O)n(-c5ccccc5)c(=O)n43)N(C(=O)OCc3ccccc3)C2=NC(=O)c2ccccc2)c(OC)c1 (stereo not given in full)	nt	nt	-4	0	nt	nt
COc1ccc(NC(=O)c2ccc(NC(=O)CSc3nc(N)cc(=O)[nH]3)cc2)cc1	-2	1	0	23*	17*	14*	EDANS interf=i
O=c1c2ccccc2oc2cc(NCCCN3CCOCC3)ccc12	-3	4.6*	6	75*	65*	64*
O=C1c2ccccc2NC(c2ccccc2)N1Cc1ccco1 (stereo not given)	0	-1	4	17*	17*	7.5*	EDANS interf=>70
CN(C)CCNC(=O)c1sc2cccc(F)c2c1Cl	-4	2	-2	0	nt	nt
Cn1c(NCCc2ccncc2)nc2cc(-c3ccccc3)sc2c1=O	-3	1	-4	0	nt	nt
CN1C[C@@H]2[C@@H]3C(=O)N(Cc4ccccc4)C(=O)[C@@H]3[C@](C)(C1=O)N2C(=O)c1ccc(F)cc1	-4	0	0	0	nt	nt
Cc1nc(C(F)(F)F)ccc1C(=O)N1CCC1(C)C(=O)NCc1cccs1 (stereo not given)	-2	-1	0	0	nt	nt
CC(=O)c1cccc(OCC(=O)N(CCC2=CCCCC2)c2c(N)n(Cc3ccccc3)c(=O)[nH]c2=O)c1	-1	-1	1	-1	nt	nt
COc1cc(C(=O)NC2CCN(CC(=O)NC3CCCCC3)CC2)cc(OC)c1OC	-1	0	-1	0	nt	nt
CCCC[C@H]1C2CC(OC(=O)Nc3ccc(C#N)cc3)C(C2)[C@H]2CCCCN21 (stereo not given in full)	nt	nt	-2	-1	nt	nt
CCOC(=O)CC(=O)Nc1cc2ccc(OC)c(OC)c2cc1C(=O)OCC	0	-1	-5	16*	-24	-25
CCOCCCNC(=S)Nc1ccc2nc(N3CCCC3)cc(C)c2c1	-5	1	7	17*	8	12*
O=C(COC(=O)c1cc(-c2ccco2)nc2ccccc12)NCc1ccccc1	-5	0	7	22*	51*	55*
Nc1ccc(-c2nc3c(ccc4ccccc43)[nH]2)cc1	-3	2	-3	54*	74*	74*
CCOC(=O)c1c(NC(=O)COC(=O)c2nccnc2N)sc2c1CCC2	-9	2	1	11	nt	nt
CC(=O)c1cc2c(cc1NS(=O)(=O)c1ccccc1Br)OCO2	-4	1	0	41*	15*	5.3*	EDANS interf=>70
C=CCN(C(=O)c1csnn1)C(C(=O)NCc1ccc(F)cc1)c1ccc(F)cc1 (stereo not given)	0	0	0	-1	nt	nt
CCN(CC)C(=O)COC(=O)c1cc(-c2ccco2)nc2ccccc12	1	1	1	74*	20*	17*	EDANS interf=i
CCCN(CC(=O)Nc1ccccc1C)C(=O)c1cc2ccccc2oc1=O	1	3	-2	0	nt	nt
O=C(COCc1ccccc1)NC1CCCCN(Cc2ccc(Cl)cc2)C1=O (stereo not given)	nt	nt	-2	0	nt	nt
Cc1ccc(CN2C(=O)N/C(=C\c3cccn3-c3cccc(C(=O)O)c3)C2=O)cc1	-11	3	1	0	nt	nt
O=C(N/N=C/C=C\c1ccccc1[N+](=O)[O-])c1ccco1	-12	4	2	0	nt	nt
SMILES	MsrA act	MsrA inh	SMARCA2 activ	KLK7 zymogen act	KLK7 act conf	EDANS interfere	others
O=C(NCCCn1ccnc1)c1cc2ccccc2oc1=O	-1	1	1	-1	nt	nt
Cn1c(CCC(=O)O)nc2cc(S(=O)(=O)N3CCCC3)ccc21	-4	0	-5	0	nt	nt
Cc1cc(=O)oc2c(C)c(OCC(=O)N3CCN(C(=O)C4COc5ccccc5O4)CC3)ccc12 (stereo not given)	-4	0	0	-1	nt	nt
Cc1ccc(N=c2oc3cc(O)ccc3cc2C(N)=O)cc1	-2	3	1	24*	10	11*
CC(=O)OC12CCCN(C1)/C(=C/c1ccc(Cl)cc1)C2 (stereo not given)	nt	nt	-1	0	nt	nt
Cc1cc(NC(=O)COC(=O)c2ccccc2NCCO)no1	-1	1	7	34*	27*	24*
Cc1cc(C)c(NC(=O)Nc2ccc3c(c2)OCO3)c(C)c1	-8	-1	2	0	nt	nt
Nc1ccc2nn(-c3ccc(F)cc3)nc2c1	-2	1	4	45*	66*	77*
Cc1oc2c(CN3CCCCC3)c(O)ccc2c(=O)c1-c1ccc(Br)cc1	-4	3	1	25*	21*	17*	EDANS interf=>70
CNC(=S)NNC(=O)c1cccc(N(C)C)c1	-7	0	-3	14*	13*	12*
CN(C)CCNS(=O)(=O)c1ccc2c3c(cccc13)C(=O)N2	-5	2	1	155*	68*	57*	EDANS interf=2.1*
COC(=O)/C=C/c1c(C)nc(NCc2ccccc2)nc1Cl	-2	2	-2	29*	50*	51*
COCCN1CCn2c(nc3cc(NC(C)=O)ccc32)C1	-2	1	3	-6	nt	nt
CCCCCC[C@H](CN(CCCC)S(C)(=O)=O)c1ccccc1	nt	nt	-5	0	nt	nt
Cc1c(C)c2c(OCC(=O)N3CCC(O)CC3)cc3c(c2oc1=O)CCC(C)(C)O3	-1	1	2	42*	69*	73*
COCC(=O)Nc1nc(-c2ccc([N+](=O)[O-])cc2)cs1	-2	1	1	109*	-2	-2
N=c1c(C(=O)NCc2ccc(F)cc2)cc2c(=O)n3ccccc3nc2n1Cc1cccnc1	-7	1	7	26*	-6	-8
N#CCSc1ccc2nc(-c3ccccc3)cn2n1	3	2	5	16*	32*	32*
CN1C(=O)c2cccc3c(S(=O)(=O)NCc4ccco4)ccc1c23	2	2	3	21*	14*	14*
Cc1cc(NCc2ccco2)nc2cc(O)ccc12	-4	1	-2	19*	72*	66*
COc1ccc2cc(C3=CCCCC3)ncc2c1	-2	-1	5	19*	7	5.3*
